Results published in PubChem BioAssay AID1159580 (chemical genetic matrix, 2015).
“And” between values parts separate entries of the source, which are not always exact repeats. Equal values may be shown once. Hit rate of the full screen: of about 5,500 compounds, about 2,000 (36%) were called active. Another 18% or so got no clear call; they are omitted. Rule as the data show it: active = normalized growth mostly below about 0.91 (no sharp cut-off); inconclusive = no clear call, values can overlap the other calls; inactive = mostly above about 0.92. The list shows a part of the results.

Experiment: chemical genetic growth profiling, strain panel (AID 1159580);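 also: tested at 20 µM; growth read once vehicle control cultures reached saturation at 30 °C; 1 = growth at the plate median or of vehicle wells; lower values mean less growth of the strain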
Conditions: S. cerevisiae deletion strains, growth OD

Measured: normalized growth

CC(C)[C@@H]1CC[C@@H](C)CC1=O
inactive: locus YAL013W, strain DEP1, hits give low values 1.01 | locus YAL021C, strain ccr4, hits give low values 0.945 | locus YAL026C, strain drs2, hits give low values 1.01 | locus YAL030W, strain snc1, hits give low values 0.998 | locus YBL061C, strain skt5, hits give low values 0.993 | locus YBR009C, strain hhf1, hits give low values 0.981 | locus YBR021W, strain FUR4, hits give low values 0.98 | locus YBR023C, strain chs3, hits give low values 0.993 | locus YBR171W, strain sec66, hits give low values 0.986 | locus YBR229C, strain ROT2, hits give low values 1.01 | locus YBR231C, strain swc5, hits give low values 0.988 | locus YBR279W, strain paf1, hits give low values 0.994 | locus YCL011C, strain gbp2, hits give low values 0.967 | locus YCL016C, strain dcc1, hits give low values 0.978 | locus YCL029C, strain bik1, hits give low values 1.01 | locus YCL061C, strain MRC1, hits give low values 0.997 | locus YCL069W, strain vba3, hits give low values 0.99 | locus YCR088W, strain abp1, hits give low values 0.997 | locus YDL005C, strain med2, hits give low values 0.998 | locus YDL035C, strain GPR1, hits give low values 1.02 | locus YDL040C, strain nat1, hits give low values 1 | locus YDL074C, strain BRE1, hits give low values 1.02 | locus YDL101C, strain DUN1, hits give low values 1.02 | locus YDL134C, strain PPH21, hits give low values 1.02 | locus YDL185W, strain tfp1, hits give low values 1.01 | locus YDL192W, strain arf1, hits give low values 1.02 | locus YDR001C, strain nth1, hits give low values 1.01 | locus YDR069C, strain doa4, hits give low values 1.01 | locus YDR101C, strain arx1, hits give low values 1.01 | locus YDR137W, strain rgp1, hits give low values 1 | locus YDR150W, strain NUM1, hits give low values 1.02 | locus YDR159W, strain sac3, hits give low values 0.996 | locus YDR162C, strain NBP2, hits give low values 1.04 | locus YDR195W, strain ref2 0.976 | locus YDR297W, strain sur2, hits give low values 0.987 | locus YDR318W, strain mcm21, hits give low values 0.998 | locus YDR334W, strain swr1, hits give low values 0.993 | locus YDR335W, strain msn5, hits give low values 0.987 | locus YDR388W, hits give low values 1 | locus YDR392W, strain spt3, hits give low values 0.963 | locus YDR502C, strain sam2, hits give low values 1.01 | locus YEL003W, strain gim4, hits give low values 0.995 | locus YEL037C, strain rad23, hits give low values 0.982 | locus YEL061C, strain CIN8 (second series), hits give low values 0.989 | locus YEL061C, strain CIN8, hits give low values 1 | locus YER015W, strain faa2, hits give low values 0.984 | locus YER016W, strain bim1, hits give low values 0.991 | locus YER110C, hits give low values 1.01 | locus YER111C, strain swi4, hits give low values 1 | locus YER155C, strain BEM2 (second series), hits give low values 0.99 | locus YER155C, strain BEM2, hits give low values 0.998 | locus YER167W, strain BCK2, hits give low values 1.02 | locus YFR010W, strain ubp6, hits give low values 0.996 | locus YGL078C, strain dbp3, hits give low values 1 | locus YGL086W, strain mad1, hits give low values 1.01 | locus YGL167C, strain pmr1, hits give low values 0.992 | locus YGL173C, strain kem1, hits give low values 0.999 | locus YGL227W, strain vid30, hits give low values 1 | locus YGL240W, strain doc1, hits give low values 1 | locus YGL248W, strain PDE1, hits give low values 1.02 | locus YGL253W, strain hxk2, hits give low values 0.992 | locus YGR078C, strain PAC10, hits give low values 1.02 | locus YGR135W, strain pre9, hits give low values 1.01 | locus YGR229C, strain SMI1, hits give low values 1.05 | locus YGR252W, strain gcn5, hits give low values 1.03 | locus YHR013C, strain ard1, hits give low values 0.979 | locus YHR027C, strain rpn1, hits give low values 1 | locus YHR030C, strain SLT2, hits give low values 1.01 and 0.977 | locus YHR079C, strain IRE1 (second series), hits give low values 0.995 | locus YHR079C, strain IRE1, hits give low values 0.976 | locus YHR094C, strain hxt1, hits give low values 1.02 | locus YHR129C, strain ARP1, hits give low values 1.01 | locus YHR142W, strain chs7, hits give low values 0.968 | locus YHR200W, strain rpn10, hits give low values 1.01 | locus YIL066C, strain RNR3, hits give low values 1.04 | locus YIL073C, strain SPO22, hits give low values 1.06 | locus YIL125W, strain kgd1, hits give low values 1.02 | locus YIR030C, strain dcg1, hits give low values 1.01 | locus YJL092W, strain hpr5, hits give low values 0.989 | locus YJL095W, strain BCK1 (second series), hits give low values 0.978 | locus YJL095W, strain BCK1, hits give low values 1.06 and 0.982 | locus YJL115W, strain asf1, hits give low values 0.991 | locus YJL129C, strain trk1, hits give low values 1.01 | locus YJL134W, strain LCB3, hits give low values 1.01 | locus YJL154C, strain vps35, hits give low values 0.989 | locus YJL164C, strain tpk1, hits give low values 0.961 | locus YJL166W, strain qcr8, hits give low values 0.995 | locus YJL168C, strain set2, hits give low values 0.996 | locus YJL187C, strain SWE1 (second series), hits give low values 1.03 | locus YJL187C, strain SWE1, hits give low values 0.99 | locus YJR043C, strain POL32, hits give low values 1.02
